# Laboratory results from PubChem BioAssay AID686978 (National Center for Advancing Translational Sciences (NCATS), 2013).
# In all, about 420,000 compounds went through this assay and about 64,000 (15%) were called active. Inconclusive results (about 27%) are left out. The list is a sample of the results. Unmarked numbers belong to inactive results. Calls come from the whole dose curve; as a rule, active = well fitted inhibition curve with a large enough effect; inconclusive = small, poorly fitted or top-dose-only effect; inactive = flat fitted curve, though single readings scatter. Peptide text beside a SMILES is read from it.
# Experiment: qHTS for Inhibitors of human tyrosyl-DNA phosphodiesterase 1 (TDP1): qHTS in cells in absence of CPT; note: nearly all actives have a fitted effect of over 55% in size
# Conditions: DT40 Tdp1-/- hTDP1 cells, no CPT, ATP luminescence, 48 h; activity change, negative = growth inhibition: at 46.2 µM (top of the series)
# Procedure, shortened: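 Seeded 400 DT40-hTDP1 cells/well (vehicle DMSO, no 20 nM CPT); pinned compounds; ≥48 hr at 37 °C; CellTiter-Glo luminescence as viability measure.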
# % is set by controls: 0 for no effect and ±100 for the full control effect; potency is the fitted concentration of half-maximal effect.
Structure (SMILES),"activity change, negative = growth inhibition [%]",Potency
COc1ccc(CC(=O)Nc2ccc(-c3nnc(-c4ccc(C)cc4)o3)cc2)cc1,-10.4,
CCCn1c2ccccc2c2cnn(CC(=O)NCC3CCN(Cc4ccc(C)cc4)CC3)c(=O)c21,,10.3 µM (active)
CC(C)(Oc1ccc(Cl)cc1)C(=O)OCC(=O)NCCc1ccc(S(N)(=O)=O)cc1,-6.13,
CCCOc1ccccc1-c1nc(SCCC(=O)O)n[nH]1,-26.8,
CCCc1nc2c([nH]1)C(c1cccnc1)C(C#N)=C(N)O2 (stereo not drawn),-10.3,
CC(=O)c1cccc(NC(=O)CSc2nc3c(c(=O)[nH]2)CCC3)c1,-13.9,
COc1ccccc1C(=O)NC(CCSC)C(=O)NNC(=O)c1ccccc1C (stereo not drawn),-3.37,
CCOc1ccc(CN2CCN(Cc3ccc4cc(F)ccc4n3)CC2CCO)cc1 (stereo not drawn),,25.9 µM (active)
Cc1cc(C)n(-c2ccc(C(=O)O)cc2[N+](=O)[O-])n1,-0.656,
CCC1(CC)C(=O)C2=C3C1[C@H](C(=O)OC)C=C(C(=O)OC)C[C@H]3[C@H]1C(=O)N(Cc3ccccc3)C(=O)[C@H]1[C@H]2C (stereo partly drawn),,16.4 µM (active)
COC(=O)CNC(=O)C(CCSC)NC(C)=O (stereo not drawn) (HELM PEPTIDE1{[ac].[CSCCC(N[*:1])C(=O)[*:2]].G.[CO[*:1]]}$$$$V2.0),0.948,
Cc1noc(C)c1C(=O)N(CC(=O)NC1CCCC1)Cc1ccccc1F,-4.62,
COC(=O)CCCCC1=CCC2C(=O)C=C(O)C2C1 (stereo not drawn),,inactive
CCN(C(=O)COC(=O)c1c(C)nn(-c2ccccc2)c1Cl)c1c(N)n(Cc2ccccc2)c(=O)[nH]c1=O,18.7,
Cc1oc2ccc(O)c(CN3CCCCC3)c2c1C(=O)Nc1cccc(C(F)(F)F)c1,,23.1 µM (active)
CCn1c2ccccc2c2cc(CC(N)=O)ccc21,-5.1,
CC1(C)CC(=O)C(C=NCc2cccnc2)=C(O)C1,-7.35,
COc1ccc(N(CC(=O)NCC2CCCO2)C(=O)CCC(=O)Nc2nccs2)c(OC)c1 (stereo not drawn),-20.4,
CN(C(=O)c1ccno1)c1nnc(-c2cccnc2)s1,-0.876,
Cc1cc(S(=O)(=O)N2CCOCC2)ccc1OCC(=O)N1CCOCC1,-12.2,
Cc1cn(C)c(CC(=O)NCc2ccccc2)c1C(=O)O,10,
Cc1cc(C)cc(NC(=O)C(c2ccccc2)N2CCN(CC(=O)N3CCCC3)CC2)c1 (stereo not drawn),-3.14,
C=CCn1c(CCNC(=O)c2ccccc2F)nnc1SCC(=O)Nc1ccc(OC)cc1,-22.4,
CN(C)C(=O)CSc1n[nH]c(-c2ccco2)n1,2.59,
O=C(O)C1CCN(C(=O)OCc2ccccc2)CC1,0.979,
CN(C(=O)CCN1C(=O)/C(=C/c2ccccc2F)SC1=S)C1CCS(=O)(=O)C1 (stereo not drawn),,23.1 µM (active)

Structure (SMILES),"activity change, negative = growth inhibition [%]",Potency
CCc1nnc(NC(=O)c2cc(S(=O)(=O)N3CCCCC3)ccc2C)s1,26,
CCOC(=O)c1cc2n(c1N)-c1ccccc1C2=O,-18.9,
COc1ccc(OC)c(S(=O)(=O)N2CCCC(C(=O)NCCc3ccccc3)C2)c1 (stereo not drawn),-23.5,
O=C(N1CCCC1)C12CC3CC(C1)CC(C(=O)N1CCCC1)(C3)C2,-19,
CCOC(=O)N1CCN(C(c2cccnc2)c2ccc3cccnc3c2O)CC1 (stereo not drawn),,1.64 µM (active)
Cc1ccc(CNC(=O)C2CC(=O)N(C3CCCCCCC3)C2)cc1 (stereo not drawn),-3.8,
COc1ccc(C)cc1S(=O)(=O)N(CC(=O)Nc1cccc([N+](=O)[O-])c1)c1ccc(C)cc1,,13 µM (active)
Cc1nc2ccc(N)nc2nc1C,0.191,
O=C(Cn1c2[n+](c3ccc(C(F)(F)F)cc31)CCCCC2)Nc1c(F)cccc1F,10.3,
COc1cc(C2/C(=C(\O)c3ccc4c(c3)CC(C)O4)C(=O)C(=O)N2Cc2ccco2)ccc1O (stereo not drawn),2.11,
O=C(Oc1ccc(Br)cc1C(=S)N1CCOCC1)c1cccc([N+](=O)[O-])c1,-19.6,
COC(=O)[C@H](C)NC(=O)Nc1ccc(OC(F)(F)F)cc1,-1.87,
O=[N+]([O-])c1ccc(C=NN=Cc2ccc([N+](=O)[O-])cc2)cc1,-11.9,
COc1ccc(NC(=O)CN2CCN(S(=O)(=O)c3ccc(F)cc3)CC2)cc1Cl,-18,
CC(C)(C)c1ccc(NC(=O)NCc2ccco2)cc1,,14.6 µM (active)
O=C(CCNC(=O)c1ccccc1Cl)NN=Cc1ccco1,-0.295,
O=C(O)C1CC(=O)N(Cc2cccnc2)C1 (stereo not drawn),-0.56,
COc1ccc(OC)c(NC(=O)c2cc(-c3cc(F)ccc3OCC3CCCO3)n[nH]2)c1 (stereo not drawn),,9.2 µM (active)
CCCNC(=O)c1c(Cl)cnn1-c1ccc(C)cc1,-16,
Cc1ncc([N+](=O)[O-])n1CCOC(=O)c1ccc(Br)cc1,-19.1,
Cc1cc(NS(=O)(=O)c2ccc(NC(=O)c3ccccc3C)cc2)nc(C)n1,6.45,
COc1ccc(CCNC(=O)CSc2nnc(CNC(=O)c3cccs3)o2)cc1OC,-2.7,
Cc1nnc2sc(-c3ccco3)nn12,3.77,
O=C(/C=C/c1ccccc1[N+](=O)[O-])OC1CCCCC1=O (stereo not drawn),10.5,
Cc1ccc(-c2noc(CNC(=O)c3ccoc3C)n2)cc1,-9.26,
CCOC(=O)N1CCN(C(=O)CSc2nnc(-c3c[nH]c4ccccc34)n2CCOC)CC1,,20.6 µM (active)

Structure (SMILES),"activity change, negative = growth inhibition [%]",Potency
COc1ccc([C@H]2CC(=O)C[C@@H](CCn3cc(CC4CCCC4)nn3)O2)cc1,-23.7,
O=C(Nc1cccc(NC(=O)c2ccccc2[N+](=O)[O-])c1)c1ccccc1Cl,-14.8,
CSCCNC(=O)c1ccc2nc(Cc3ccccc3F)oc2c1,-0.744,
Cc1cc(SCC(=O)NCCN2C(=O)CSC2=O)nc2ccccc12,-20.3,
CCOCCC(=O)Nc1ccc2c(c1)c(=O)n(C)n2-c1ccc2ccccc2c1,,5.8 µM (active)
COc1nc(-c2ccc(Cl)cc2)ccc1-c1noc(-c2cccs2)n1,-8.38,
CCOC(=O)c1c(C)oc2nc(C)nc(N(CC(C)C)CC(C)C)c12,,16.4 µM (active)
COCCNC(=O)C1CCN(C(=O)C2CC(=O)N(c3ccc(C)cc3)C2)CC1 (stereo not drawn),-29.2,
COC(=O)[C@]1(C)CCC[C@@]2(C)C3CC[C@]4(OC(C)=O)C[C@@]3(CCC21)CC4=NO (stereo partly drawn),,16.4 µM (active)
CCOc1ccc(NC(=O)CSc2nncn2C)cc1,-14.2,
Cc1csc(OCC(=O)Nc2ccc(C)c(C)c2)n1,-2.63,
Cc1sc2ncnc(N3CCC(C(=O)Nc4nc5ccc(Cl)cc5s4)CC3)c2c1C,,7.31 µM (active)
O=C(Nc1ncc2c(n1)CC(c1ccco1)CC2=O)c1ccc(Cl)cc1 (stereo not drawn),-25.7,
O=C(N/N=C/c1cccnc1)c1cc2ccccc2cc1O,-19.2,
CCOC(=O)C1=C(c2ccc(OC)cc2)C(=O)c2ccccc2C1=O,,1.46 µM (active)
COc1ccc(CCn2nnnc2C(c2ccccc2)N2CCN(C)CC2)cc1OC (stereo not drawn),-10.5,
CCOc1cc(N2CCOCC2)c(OCC)cc1NC(=O)COc1cccc2cccnc12,,10.3 µM (active)
COC(=O)C[C@@H]1C=C[C@@H](NS(=O)(=O)c2cccc(OC)c2)[C@@H](CO)O1,-2.53,
COc1ccc(C2/C(=C(/O)c3ccc4c(c3)CC(C)O4)C(=O)C(=O)N2Cc2ccncc2)cc1 (stereo not drawn),2.22,
COc1ccc(C(=O)OCC(=O)NCC2CCCO2)cc1[N+](=O)[O-] (stereo not drawn),12.4,
Cc1ccc(NC(=O)CC(=O)Nc2ccc(C)cc2)cc1,1.48,
Cc1ccc(S(=O)(=O)N2CCC(C(=O)N[C@@H](C)C(=O)NCc3ccccc3)CC2)cc1,1.24,
CCCCNS(=O)(=O)c1ccc(S(=O)(=O)n2cnc3ccccc32)cc1,2.54,
COC1=CC(=O)OC(C)(c2ccccc2)C1 (stereo not drawn),-8.45,
CCC(c1nnnn1Cc1ccco1)N(CCc1ccccc1)Cc1cc2cccc(C)c2[nH]c1=O (stereo not drawn),,29.1 µM (active)
CCOC(=O)C(CCOc1cccc(CC)c1)C(=O)OCC,-7.39,

Structure (SMILES),"activity change, negative = growth inhibition [%]",Potency
COc1cc2ccccc2cc1C(=O)Nc1ccncc1,,inactive
O=C(O)CSc1nccn1-c1cccc(Cl)c1,-24.7,
CCOC(=O)CCCCCC(=O)Nc1ccc2c(c1)CC(=O)N([C@@H](C)CO)C[C@H](C)[C@@H](CN(C)Cc1ccccc1)O2,-22.9,
COCCCNc1nc2c(-c3cccc(C(F)(F)F)c3)nnn2c2ccccc12,-25.1,
O=C(c1cnc(Cl)c(Cl)c1)N1CCN(S(=O)(=O)c2ccc(F)cc2)CC1,-27.7,
CC(NC(=O)c1cc2c(=O)n3ccccc3nc2n(C(C)C)c1=N)c1ccccc1 (stereo not drawn),,18.4 µM (active)
C[N+](C)(C)CCCCCNCC12CC3CC(CC(C3)C1)C2,-2.06,
O=C1CC[C@@H](C(=O)N2CSC[C@@H]2C(=O)Nc2ccc(C(F)(F)F)cc2)N1,-23.9,
O=C(CCN1C(=O)c2ccccc2C1=O)NCCN1CCOCC1,9.53,
O=S(=O)(c1cccc(C(F)(F)F)c1)N1CCN(c2nc(-c3cccs3)nc3ccccc23)CC1,3.79,
O=c1nc(NO)ccn1C1CCCO1 (stereo not drawn),-7.86,
Cc1ccc2[nH]cc(CCNC(=O)c3ccc([N+](=O)[O-])cc3)c2c1,-27.6,
COc1ccc(C(=O)NC(=S)N2CCNC(=O)C2CC(=O)OC(C)C)cc1 (stereo not drawn),10.8,
N=C(N)SCc1cccc2ccccc12,,20.6 µM (active)
O=S(=O)(c1cccc(C(F)(F)F)c1)N1c2ccccc2-n2cccc2C1c1cccnc1 (stereo not drawn),,18.4 µM (active)
COc1ccc(OCC(=O)NN2Cc3ccccc3C2=N)cc1,-4.78,
Cn1c(=N)n(CC(O)c2cccs2)c2ccccc21 (stereo not drawn),-23.5,
Cc1noc(C)c1CCC(=O)N1CCCC(CO)(Cc2ccccc2)C1 (stereo not drawn),-5.73,
c1ccc2c(NC3C4CC5CC(C4)CC3C5)nc(N3CCOCC3)nc2c1 (stereo not drawn),,20.6 µM (active)
COc1ccc(CC(=O)NCc2nnc(SCC(=O)Nc3nccs3)n2C)cc1,14.7,
CCCn1c(SCC(=O)Nc2ccc(C)c(S(=O)(=O)N3CCOCC3)c2)n[nH]c1=O,-12.2,
O=C(OC(C(=O)NC1CCCC1)c1ccc(F)cc1)c1ccno1 (stereo not drawn),-10.5,
CC(=O)c1nn(-c2cccc(C(F)(F)F)c2)c(=O)[nH]c1=O,-14.1,
COc1cc(S(=O)(=O)Nc2ncn[nH]2)ccc1Cl,0.0265,
Cc1ccc(S(=O)(=O)NCCC(=O)NNC(=O)C2COc3ccccc3O2)cc1 (stereo not drawn),-20.6,
